These results are taken from PubChem BioAssay (NCI).

The structures appear in SMILES notation. About 83,000 compounds went through this panel and 20% of them were active in at least one assay; those are over-represented in the sample as a whole.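 Compound tested at a single concentration for 48 hours in 96-well plates; a percent growth value below 10 was scored as active.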 Active and inactive are the calls of the source.

For the first experiment, the system named is MDA-MB-231 breast. In words: NCI-60 one-dose screen, 48 h (100 = growth as untreated, 0 = no growth, -100 = all killed). The settings on record: 10 µM unless noted.
Consider `Cc1ccc(Cl)cc1NC(=O)c1cc2ccccc2cc1O`, for which the growth is -56.8% (active).
Same read-out and setting: to `COc1ccc(NC(=O)CSc2nc(C)c(C(C)=O)n2-c2ccc([N+](=O)[O-])cc2)cc1` belongs 80.3% (inactive).
On the same count and under the same terms, to `O=C(NC(Cc1nnc2n(Cc3ccccc3)c(=O)c3c4c(sc3n12)CCCC4)c1ccc(Cl)cc1)c1ccccc1` (stereo unspecified) belongs 83.2% (inactive); to `COc1cc(C2CC(=O)Nc3c2c(C)nn3-c2nc3ccccc3[nH]2)c(OC)c(OC)c1OC` (stereo unspecified), 72.3% (inactive).
On the same count and under the same terms, then `Cn1c(-c2c(N)n(Cc3ccc(C(F)(F)F)cc3)c3nc(C#N)c(C#N)nc23)nc2ccccc21`, with -13.2% (active); and `N#Cc1c(-c2ccccc2)cc(-c2ccc(Nc3nc(Nc4ccc(F)cc4)nc(Nc4ccc(F)cc4)n3)cc2)nc1N`, with 73.2% (inactive); and `Cc1c(O)cc(-c2cnc(N/N=C\c3ccc(Cl)cc3)s2)c(O)c1C`, with 95.4% (inactive).
`COc1ccc2c(c1)O/C(=C\c1cccc(OCC(=O)Nc3nc4ccccc4s3)c1)C2=O`: the growth was 74.8% (inactive).
Still for that read-out and setting: then `Cn1c2c(c3ccc(Cl)c(Cl)c31)C(C#N)C1(CCNCC1)NC2=O` (stereo unspecified), with 42.2% (inactive); and `COc1ccc(C2=NN(C(=O)c3cc(OC)c(OC)c(OC)c3)C(c3ccc(Cl)cc3)C2)cc1OC` (stereo unspecified), with 47.6% (inactive); and `CCN(CC)CCN1CC(O)=C(c2nc(-c3ccc(Cl)cc3)cs2)C1=N`, with 12.6% (inactive).
On the same count and under the same terms, then `C=C(C)[C@@H]1CC=C2c3sc(-c4ccc(C)cc4)nc3C[C@@H](C)[C@]2(C)C1`, with 107% (inactive); and `COC(=O)c1c2c(c[n+]([O-])c1C)C(=O)C=CC2=O`, with 49.9% (inactive).
On the same count and under the same terms, to `COc1ccc(NC(=O)CSc2nnc(-c3cc(-c4ccccc4)nc4ccccc34)n2-c2ccccc2)cc1` belongs 89.3% (inactive); to `COc1cc(C2CC(=O)Nc3c2c(C)nn3-c2nc3ccccc3[nH]2)cc2c1OCC(=O)N2` (stereo unspecified), 55.8% (inactive); to `Cc1cc(Cl)nc(NCc2cc(Nc3ccnc4cc(Cl)ccc34)ccc2F)n1`, 54.4% (inactive).
In the case of `COc1ccc2c(c1)[nH]c(=O)c1c3cccnc3cn21`, the growth is 28.9% (inactive).
Still for that read-out and setting: then `Cc1ccc(Cc2cnc(NC(=O)c3ccc4noc(-c5ccccc5)c4c3)s2)cc1`, with 94.8% (inactive); and `CC1=CN2C(=O)C3C4=C(CCCC4)SC3N=C2CN1c1c(C)cccc1C` (stereo unspecified), with 83.9% (inactive); and `Cc1ccc2[nH]c(=O)c3c(c2c1)OC(N)=C(C#N)C31c2cc(Br)ccc2-c2ccc(Br)cc21`, with 39.1% (inactive).
Still for that read-out and setting: to `CS(=O)(=O)c1ccc(Nc2nc(N[C@H]3CCCC[C@H]3N)nc3cc[nH]c(=O)c23)cc1` belongs -12.9% (active); to `O=C(NCCCNc1cc(-c2cn(-c3ccccc3)nc2-c2cccc(O)c2)ccn1)c1cccc(O)c1`, 43.5% (inactive).
Still for that read-out and setting: to `COc1ccc(C(=O)COc2ccc(/C=C3\Oc4ccccc4C3=O)cc2)cc1` belongs 83.6% (inactive).
With `Cc1ccc(C2SCC(=O)N2Cc2ccccc2)cc1` (stereo unspecified), the growth was 98.3% (inactive).
In the case of `Cc1cccc(Cc2cnc(NC(=O)/C=C/c3ccco3)s2)c1`, the growth was 56.5% (inactive).
On to `CN(C)CCNc1nc2ccccc2c2c1c1c(n2Cc2ccccc2)-c2ccccc2C1=O`, for which the growth is -79.8% (active).
Consider `Cc1occc1-c1n[nH]c(=S)n1N1C(=O)CSC1=S`, for which the growth is 101% (inactive).
Still for that read-out and setting: to `Cc1cccc(NC(=O)CSc2nc3ccccc3[nH]2)c1` belongs 88.5% (inactive); to `Cc1ccccc1NC(=O)N/C(N)=N/c1nc(C)c(C)s1`, 50.9% (inactive); to `NNC(=O)c1nc(N)n(-c2ccc(S(N)(=O)=O)cc2)n1`, 88.6% (inactive).
Same read-out and setting: then `COc1cc(CCC[P+](c2ccccc2)(c2ccccc2)c2ccccc2)cc2c1OCO2`, with 29% (inactive); and `O=C1/C(=C2/C=Nc3ccccc32)N(O)c2ccccc21`, with 64.9% (inactive); and `COc1ccccc1N1C(=O)/C(=C/C2=Cc3ccccc3OC2)SC1=S`, with 88.1% (inactive).
Same read-out and setting: to `C=CCn1c(C)nc2cc(Nc3nc(Cl)nc4ccccc34)ccc21` belongs 89.9% (inactive); to `COc1cc(/C=C/C(=O)c2c(C)nc3ccccc3c2C)ccc1OCCCN1CCN(C(=O)c2ccco2)CC1`, 75.3% (inactive); to `Cn1cc(-c2csc(-c3ccccc3)n2)c2cccnc21`, -42.7% [100 µM] (active).
With `N=C(N)c1ccc(-c2ccc(-c3cncc4ccccc34)s2)s1`, the growth is -72.3% (active).
Same read-out and setting: to `CC(C)CC(NC(=O)CN(Cc1ccccc1)S(C)(=O)=O)C(=O)O` (stereo unspecified) belongs 111% (inactive).

The next experiment concerns RXF 393 renal. The experiment is described as above. The settings on record: 10 µM unless noted.
On to `Cc1ccc(Cl)cc1NC(=O)c1cc2ccccc2cc1O`, for which the growth is -15.6% (active).
On the same count and under the same terms, to `COc1ccc(NC(=O)CSc2nc(C)c(C(C)=O)n2-c2ccc([N+](=O)[O-])cc2)cc1` belongs 84.9% (inactive); to `O=C(NC(Cc1nnc2n(Cc3ccccc3)c(=O)c3c4c(sc3n12)CCCC4)c1ccc(Cl)cc1)c1ccccc1` (stereo unspecified), 34.3% (inactive).
The same measure, in the same setting: to `COc1cc(C2CC(=O)Nc3c2c(C)nn3-c2nc3ccccc3[nH]2)c(OC)c(OC)c1OC` (stereo unspecified) belongs 61.5% (inactive); to `Cn1c(-c2c(N)n(Cc3ccc(C(F)(F)F)cc3)c3nc(C#N)c(C#N)nc23)nc2ccccc21`, 4.46% (active).
On the same count and under the same terms, then `N#Cc1c(-c2ccccc2)cc(-c2ccc(Nc3nc(Nc4ccc(F)cc4)nc(Nc4ccc(F)cc4)n3)cc2)nc1N`, with 53.6% (inactive).
Consider `Cc1c(O)cc(-c2cnc(N/N=C\c3ccc(Cl)cc3)s2)c(O)c1C`, for which the growth is 81.3% (inactive).
The same measure, in the same setting: then `COc1ccc2c(c1)O/C(=C\c1cccc(OCC(=O)Nc3nc4ccccc4s3)c1)C2=O`, with -29.3% (active); and `Cn1c2c(c3ccc(Cl)c(Cl)c31)C(C#N)C1(CCNCC1)NC2=O` (stereo unspecified), with 25.9% (inactive).
Regarding `COc1ccc(C2=NN(C(=O)c3cc(OC)c(OC)c(OC)c3)C(c3ccc(Cl)cc3)C2)cc1OC` (stereo unspecified), the growth was 22.6% (inactive).
The same measure, in the same setting: to `CCN(CC)CCN1CC(O)=C(c2nc(-c3ccc(Cl)cc3)cs2)C1=N` belongs 25% (inactive).
`C=C(C)[C@@H]1CC=C2c3sc(-c4ccc(C)cc4)nc3C[C@@H](C)[C@]2(C)C1`: the growth was 113% (inactive).
On the same count and under the same terms, to `COC(=O)c1c2c(c[n+]([O-])c1C)C(=O)C=CC2=O` belongs 57.3% (inactive); to `COc1ccc(NC(=O)CSc2nnc(-c3cc(-c4ccccc4)nc4ccccc34)n2-c2ccccc2)cc1`, 99% (inactive); to `COc1cc(C2CC(=O)Nc3c2c(C)nn3-c2nc3ccccc3[nH]2)cc2c1OCC(=O)N2` (stereo unspecified), -0.584% (active).
Same read-out and setting: then `Cc1cc(Cl)nc(NCc2cc(Nc3ccnc4cc(Cl)ccc34)ccc2F)n1`, with 61.2% (inactive); and `COc1ccc2c(c1)[nH]c(=O)c1c3cccnc3cn21`, with 37% (inactive).
Still for that read-out and setting: to `Cc1ccc(Cc2cnc(NC(=O)c3ccc4noc(-c5ccccc5)c4c3)s2)cc1` belongs -4.67% (active); to `CC1=CN2C(=O)C3C4=C(CCCC4)SC3N=C2CN1c1c(C)cccc1C` (stereo unspecified), 67% (inactive).
In the case of `Cc1ccc2[nH]c(=O)c3c(c2c1)OC(N)=C(C#N)C31c2cc(Br)ccc2-c2ccc(Br)cc21`, the growth is 65.8% (inactive).
As to `CS(=O)(=O)c1ccc(Nc2nc(N[C@H]3CCCC[C@H]3N)nc3cc[nH]c(=O)c23)cc1`, the growth was -54.7% (active).
With `O=C(NCCCNc1cc(-c2cn(-c3ccccc3)nc2-c2cccc(O)c2)ccn1)c1cccc(O)c1`, the growth was 77.3% (inactive).
Same read-out and setting: then `COc1ccc(C(=O)COc2ccc(/C=C3\Oc4ccccc4C3=O)cc2)cc1`, with 95.4% (inactive).
Turning to `Cc1ccc(C2SCC(=O)N2Cc2ccccc2)cc1` (stereo unspecified), the growth was 114% (inactive).
The same measure, in the same setting: to `Cc1cccc(Cc2cnc(NC(=O)/C=C/c3ccco3)s2)c1` belongs -0.566% (active).
Same read-out and setting: to `CN(C)CCNc1nc2ccccc2c2c1c1c(n2Cc2ccccc2)-c2ccccc2C1=O` belongs -65.5% (active); to `Cc1occc1-c1n[nH]c(=S)n1N1C(=O)CSC1=S`, 112% (inactive).
Still for that read-out and setting: to `Cc1cccc(NC(=O)CSc2nc3ccccc3[nH]2)c1` belongs 99% (inactive); to `Cc1ccccc1NC(=O)N/C(N)=N/c1nc(C)c(C)s1`, 0.637% (active); to `NNC(=O)c1nc(N)n(-c2ccc(S(N)(=O)=O)cc2)n1`, 110% (inactive).
As for `COc1cc(CCC[P+](c2ccccc2)(c2ccccc2)c2ccccc2)cc2c1OCO2`, the growth is 76.3% (inactive).
The same measure, in the same setting: then `O=C1/C(=C2/C=Nc3ccccc32)N(O)c2ccccc21`, with 92.2% (inactive); and `COc1ccccc1N1C(=O)/C(=C/C2=Cc3ccccc3OC2)SC1=S`, with 103% (inactive).
The same measure, in the same setting: then `C=CCn1c(C)nc2cc(Nc3nc(Cl)nc4ccccc34)ccc21`, with 87.4% (inactive); and `COc1cc(/C=C/C(=O)c2c(C)nc3ccccc3c2C)ccc1OCCCN1CCN(C(=O)c2ccco2)CC1`, with 74% (inactive); and `Cn1cc(-c2csc(-c3ccccc3)n2)c2cccnc21`, with -37.4% [100 µM] (active).
On the same count and under the same terms, to `N=C(N)c1ccc(-c2ccc(-c3cncc4ccccc34)s2)s1` belongs -74.9% (active).
In the case of `CC(C)CC(NC(=O)CN(Cc1ccccc1)S(C)(=O)=O)C(=O)O` (stereo unspecified), the growth is 80.3% (inactive).
